Only some compounds are listed: those with a hit (about 5.2% of all), similar ones and a draw of the others.
VDR inhibitor: blocks the human vitamin D receptor; P11473; VDR-SRC2-3 peptide fluorescence polarization, 2 h; Potency, µM, most hits filed as inhibitors; 400,000 compounds, 0.93% hits; AID 504847
Target sequence (P11473 whole entry, looked up): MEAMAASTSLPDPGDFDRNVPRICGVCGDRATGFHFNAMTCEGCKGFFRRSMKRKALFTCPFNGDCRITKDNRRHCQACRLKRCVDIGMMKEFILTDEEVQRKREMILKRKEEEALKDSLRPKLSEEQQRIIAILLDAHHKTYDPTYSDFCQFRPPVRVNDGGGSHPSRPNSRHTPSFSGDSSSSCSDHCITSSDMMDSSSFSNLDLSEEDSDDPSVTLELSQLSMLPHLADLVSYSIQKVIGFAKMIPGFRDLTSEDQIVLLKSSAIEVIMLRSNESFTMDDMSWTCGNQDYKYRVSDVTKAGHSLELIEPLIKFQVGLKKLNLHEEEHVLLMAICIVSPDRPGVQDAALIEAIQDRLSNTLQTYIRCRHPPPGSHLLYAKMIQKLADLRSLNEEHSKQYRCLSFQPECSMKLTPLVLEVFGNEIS
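Measured by FP: displacement of SRC2-3 coactivator peptide from VDR by library compounds, following a two-hour ambient incubation.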
IDH1 R132H inh: inhibitors of human mutant IDH1 R132H. IDH1-R132H enzyme, NADPH consumption, diaphorase/resazurin fluorescence. O75874. 390,000 compounds, 0.093% hits. Potency, µM (highest dose often 76.6 µM), most hits filed as inhibitors; note: nearly all actives have a fitted effect of over 65% in size
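IDH1-R132H (0.5 ug/mL) preincubated 30 min with compound, then NADPH (0.016 mM) and alpha-KG (2 mM) added; 80 min at RT, pH 7.5. Remaining NADPH coupled via diaphorase/resazurin to fluorescence (540/590 nm); concentration-response curves normalized to no-enzyme control.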
TrxR1 inh: rat TrxR1 inhibition | O89049 | recombinant rTrxR1, NADPH fluorescence consumption, selenite substrate | Potency, µM (highest dose often 114 µM), actives largely listed as inhibitors | 390,000 compounds, 1% hits | AID 588453; note: nearly all actives have a fitted effect of over 65% in size
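Rat TrxR1 (90 nM in the dispensed reagent) was pre-reduced with 400 uM NADPH for 5 min at room temperature, then incubated with compound for 15 min. After 400 uM selenite was added, NADPH fluorescence (Ex 340/Em 450 nm) was followed for 8 min.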
PLK1 PBD block: PLK1 (human) polo-box domain binding inhibition; P53350; Plk1 PBD binding of FITC phosphopeptide, fluorescence polarization; Potency, µM, actives largely listed as inhibitors; 360,000 compounds, 2.8% hits; AID 720504; note: series mostly up to about 57 µM; nearly all actives have a fitted effect of over 65% in size
TrxR1 substrate: substrates of rat thioredoxin reductase 1; O89049; purified TrxR1 substrate turnover, NADPH consumption readout; Potency, µM (top dose mostly 114 µM); 390,000 compounds, 0.01% hits; AID 588456; note: nearly all actives have a fitted effect of over 50% in size
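Rat TrxR1, dispensed at 90 nM, was prereduced with 400 uM NADPH (final) for 5 min at ~22 deg C, then incubated with compound 15 min before 400 uM selenite. A first-read NADPH fluorescence drop versus no-compound background flagged substrates.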
Sfp PPTase inh: blocks B. subtilis Sfp PPTase activity; Biochemical Sfp PPTase activity, qHTS; 310,000 compounds, 3.5% hits; Potency, µM, actives largely listed as inhibitors; Q9F4F7;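 note: the enzyme is Sfp with the accession as filed and its product quenches rhodamine fluorescence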
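Compounds were incubated with enzyme (final 15 nM) for 15 min at room temperature before substrate addition started the reaction. Fluorescence at 525 nm excitation, 598 nm emission was recorded immediately and after 30 minutes.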
Large screens that a line does not name were inactive; ! = not active in a repeat. Calls come from the whole dose curve; as a rule, active = well fitted curve in the direction sought with a large enough effect; inconclusive = small, poorly fitted or top-dose-only effect, or another doubt; inactive = no such curve, though single readings can be large; an effect the other way counts as inactive or inconclusive.

Cc1ccc(-c2csc(NC(=O)CSc3nc4ccccc4c(=O)n3CCCN(C)C)n2)cc1	Sfp PPTase inh 56µM
COc1ccc(S(=O)(=O)N(C)CC(=O)NCc2ccco2)cc1OC	TrxR1 inh inconclusive
COc1ccc(N2CCN(c3nc4ccccc4n4c(C)nnc34)CC2)cc1	none (no result: PLK1 PBD block, Sfp PPTase inh)
O=C(c1ccccc1)c1ccc(OCC(O)CNCc2ccc(F)cc2)cc1 (stereo not drawn)	none
CSc1nc(O)c(C(c2cccc([N+](=O)[O-])c2)c2c(O)nc(SC)[nH]c2=O)c(=O)[nH]1	TrxR1 inh 45µM
COc1ccc(Cl)c2sc(N3CCN(C(=O)c4ccco4)CC3)nc12	none (no result: Sfp PPTase inh)
O=C1COc2ccc(S(=O)(=O)CCC(=O)N3CCN(c4cccc(C(F)(F)F)c4)CC3)cc2N1	none
O=C(Nc1ccc2[nH]c(=S)sc2c1)Nc1ccccc1F	VDR inhibitor inconclusive, TrxR1 inh inconclusive, PLK1 PBD block 21µM, Sfp PPTase inh inconclusive
CC[C@H]1C2=C3C(CC[C@H]4C(OC)OC[C@](C)([C@@H]34)N(C(=O)OC(C)(C)C)C2)C(CO)C1CO (stereo partly drawn)	none (no result: VDR inhibitor, IDH1 R132H inh, TrxR1 inh, PLK1 PBD block, TrxR1 substrate)
COc1ccc(C(=O)NCCC(=O)N2CCC3(CC2)NCCc2[nH]cnc23)cc1	VDR inhibitor inconclusive, PLK1 PBD block 27µM
Cc1cc(C)cc(NC(=O)c2cc(C)nc3c2c(C)nn3-c2ccccc2)c1	TrxR1 inh 79µM (no result: PLK1 PBD block, Sfp PPTase inh)
NC(N)=NS(=O)(=O)c1ccc(NC(=S)NC(=O)c2sc3ccccc3c2Cl)cc1	Sfp PPTase inh 56µM
CCc1ccc(C(=O)O)cc1	none
COCCCn1c(SCC(=O)Nc2sc3c(c2C#N)CCCC3)nnc1-c1ccncc1	TrxR1 inh inconclusive, PLK1 PBD block 26.7µM
O=C(CCN1C(=O)c2ccccc2C1=O)Nc1ccc(S(=O)(=O)N2CCOCC2)cc1	VDR inhibitor inconclusive, PLK1 PBD block 24µM
COc1cccc(/C=C/C(=O)OCC(=O)Nc2ccc(S(=O)(=O)N3CCCC3)cc2)c1	Sfp PPTase inh 79µM
N#CCCn1cc(C(=O)Nc2ccc(C(=O)O)cc2)c(-c2cccs2)n1	VDR inhibitor inconclusive, PLK1 PBD block 6µM
CCCNC(=O)c1ccc2snnc2c1	none
S=c1[nH]nc(COc2ccccc2)n1/N=C/c1ccc(Cl)cc1	VDR inhibitor inconclusive, PLK1 PBD block 26.7µM
Cc1cc(=O)[nH]c(N/N=C/C2=C(N3CCOCC3)C(=C\c3ccc(Cl)cc3)/CC2)n1	VDR inhibitor 89µM, PLK1 PBD block inconclusive, Sfp PPTase inh 40µM
COC(=O)CNC(=O)C1Nc2ccccc2C2C=CCC12 (stereo not drawn)	VDR inhibitor inconclusive, TrxR1 inh 8.9µM, PLK1 PBD block inconclusive (no result: Sfp PPTase inh)
CC1CCC(C(C)C)C(O)C1 (stereo not drawn)	none (no result: IDH1 R132H inh, TrxR1 inh, PLK1 PBD block, TrxR1 substrate)
O=C(c1cnn2c(C(F)F)cc(-c3ccccc3)nc12)N1CCCCC1c1cccnc1 (stereo not drawn)	none
O=C(CN1C(=O)c2ccccc2C1=O)NCc1ccc(F)cc1	VDR inhibitor inconclusive, PLK1 PBD block 7.52µM
O=C(O)c1cccc(S(=O)(=O)NCCc2ccccc2)c1	PLK1 PBD block 30µM
Nc1c(C(=O)O)cnc2c(-c3ccc(Cl)cc3)cnn12	PLK1 PBD block inconclusive
O=[N+]([O-])c1ccc(C2CC(c3ccccc3)=Nc3ccccc3S2)cc1 (stereo not drawn)	VDR inhibitor inconclusive, Sfp PPTase inh 10µM
CC(C)(C)c1ccc(CSc2nnc(-c3ccccn3)n2Cc2ccco2)cc1	Sfp PPTase inh 31.6µM
CCOC(=O)c1sc(NC(=O)c2cc(-c3ccccc3C)nc3ccccc23)c(C#N)c1C	PLK1 PBD block 5.3µM, Sfp PPTase inh 45µM
COc1cc2nc(C3CCC3)n(NC(=O)C3CCC3)c(=O)c2cc1OC	PLK1 PBD block 24µM
CNc1nnc(Sc2ncccc2[N+](=O)[O-])s1	PLK1 PBD block 15µM
CC1(CCl)N([O-])C2=C(CCCC2)[N+]1=O (stereo not drawn)	Sfp PPTase inh 35µM
O=C(c1cccc(F)c1)N1CCC2(CC1)CN(c1ccc(-c3ccccc3)cc1)C2	none (no result: IDH1 R132H inh, TrxR1 inh, PLK1 PBD block, TrxR1 substrate)
CCOc1ccc(C(C)(N)C(=O)O)cc1 (stereo not drawn)	none
CC(=O)Oc1ccc2nc(-c3cccs3)oc(=O)c2c1	none
O=C(CC1SC(=O)N(c2ccccc2)C1=O)Nc1cccc2ccccc12 (stereo not drawn)	VDR inhibitor 45µM, TrxR1 inh inconclusive, PLK1 PBD block 11µM, Sfp PPTase inh 20µM
Cc1cnc(NC(=O)CCNC(=O)c2ccc([N+](=O)[O-])cc2)s1	PLK1 PBD block 27µM
O=C1C(Cl)=C(N2CCCCCC2)C(=O)N1c1ccccc1Cl	PLK1 PBD block inconclusive
CC1=C(/C=C/C(C)=C/C=C/C(C)=C/C(=O)O)C(C)(C)CCC1	VDR inhibitor 45µM!, TrxR1 inh 25µM!, PLK1 PBD block inconclusive, Sfp PPTase inh inconclusive
N#Cc1c(SCC(=O)Nc2nccs2)sc2c(O)cc(=O)[nH]c12	PLK1 PBD block inconclusive, Sfp PPTase inh 39.8µM
COc1ccccc1-n1c(SCC(=O)Nc2ccc(NC(C)=O)cc2)nc2c([nH]c3ccccc32)c1=O	none
CSc1nc(O)c(C(c2ccc(O)cc2)c2c(O)nc(SC)[nH]c2=O)c(=O)[nH]1	VDR inhibitor inconclusive, TrxR1 inh 8.9µM, PLK1 PBD block inconclusive, Sfp PPTase inh 50µM
COc1cc(NS(=O)(=O)c2ccc(NC(=S)NC(=O)c3sc4ccccc4c3Cl)cc2)nc(OC)n1	TrxR1 inh inconclusive, PLK1 PBD block inconclusive, Sfp PPTase inh 50µM
COc1ccc2ccccc2c1C(O)c1nccn1C (stereo not drawn)	PLK1 PBD block 24µM
O=C(CCl)N(Cc1ccccc1)c1ccccc1	TrxR1 inh inconclusive
COc1ccccc1C(=O)NNC(=O)c1cccc(C)c1	VDR inhibitor 71µM, PLK1 PBD block 17µM
CCOC(=O)c1c(NC(=O)Cc2coc3cc(C)cc(C)c23)sc2c1CCC2	none (no result: PLK1 PBD block, Sfp PPTase inh)
COCCn1nnnc1C(c1ccc(OC)cc1OC)N1CCN(c2ccccc2F)CC1 (stereo not drawn)	none
COc1ccccc1Nc1nc(-c2cccc([N+](=O)[O-])c2)nc2ccccc12	Sfp PPTase inh 79.4µM
O=C(CSc1nnc(C2CCCCC2)n1-c1ccccc1)NCc1ccco1	TrxR1 inh 12.6µM
COCCNC(=O)CCSc1nc(-c2ccc3c(c2)OCO3)cc(C(F)(F)F)n1	none (no result: PLK1 PBD block, Sfp PPTase inh)
COc1ccc(C(=O)OCC(=O)Nc2sccc2C(N)=O)cc1OC	none
O=C(CSC1=NCCS1)NCc1ccco1	VDR inhibitor 20µM, PLK1 PBD block 2.99µM
C=CCOc1ccc(C(c2c(O)nc(SC)[nH]c2=O)c2c(O)nc(SC)[nH]c2=O)cc1	VDR inhibitor 22µM, TrxR1 inh 7.9µM, PLK1 PBD block 12µM (no result: Sfp PPTase inh)
